Values joined by “and” are separate entries in the source; they are usually repeats but may differ in a detail not shown here. Equal entries are not always repeated. Records with an inconclusive call do not appear. Where a call stands in place of a potency, no number is given. Some structures have more than one record in an assay (separate samples or runs), and their calls can disagree. Active and inactive are the calls of the source. Unless noted, calls follow the shape of the dose curve; as a rule, active = well fitted curve in the direction sought with a large enough effect in the repeat runs; inconclusive = weak or mixed curves; inactive = no such curve, though single readings can be large; an effect the other way counts as inactive or inconclusive.
What was measured:
[1] = qHTS assay to identify small molecule antagonists of the estrogen receptor alpha (ER-alpha) signaling pathway using the BG1 cell line in the presence of 0.1 nM 17-beta-estradiol - cell viability counter screen (AID 1259241); also: nearly all actives have a fitted effect of over 40% in size
In short: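 VM7Luc4E2 cells (endogenous ER-alpha, 4×ERE-luciferase), hormone-starved 5 days in charcoal-stripped FBS, were treated with compounds plus 0.1 nM 17beta-estradiol for 22 hr at 37C; viability read in same wells as CellTiter-Fluor live-cell protease fluorescence.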

[2] = qHTS assay to identify small molecule antagonists of the androgen receptor (AR) signaling pathway using the MDA cell line in the presence of 0.5 nM R1881 - cell viability counter screen (AID 1259242); also: nearly all actives have a fitted effect of over 45% in size
In short: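 MDA-kb2 cells (MMTV-luciferase, AR/GR responsive) were treated with compounds plus 0.5 nM R1881 (final) for 16 hr at 37C, 0% CO2. Viability was then read in the same wells as live-cell protease fluorescence (CellTiter-Fluor, 30 min).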

[3] = target: Estrogen receptor (Homo sapiens) (UniProt P03372); assay: qHTS assay to identify small molecule antagonists of the estrogen receptor alpha (ER-alpha) signaling pathway using the BG1 cell line in the presence of 0.1 nM 17-beta-estradiol (AID 1259244); also: nearly all actives have a fitted effect of over 50% in size
Chain of Estrogen receptor (Homo sapiens) (P03372 whole entry, looked up): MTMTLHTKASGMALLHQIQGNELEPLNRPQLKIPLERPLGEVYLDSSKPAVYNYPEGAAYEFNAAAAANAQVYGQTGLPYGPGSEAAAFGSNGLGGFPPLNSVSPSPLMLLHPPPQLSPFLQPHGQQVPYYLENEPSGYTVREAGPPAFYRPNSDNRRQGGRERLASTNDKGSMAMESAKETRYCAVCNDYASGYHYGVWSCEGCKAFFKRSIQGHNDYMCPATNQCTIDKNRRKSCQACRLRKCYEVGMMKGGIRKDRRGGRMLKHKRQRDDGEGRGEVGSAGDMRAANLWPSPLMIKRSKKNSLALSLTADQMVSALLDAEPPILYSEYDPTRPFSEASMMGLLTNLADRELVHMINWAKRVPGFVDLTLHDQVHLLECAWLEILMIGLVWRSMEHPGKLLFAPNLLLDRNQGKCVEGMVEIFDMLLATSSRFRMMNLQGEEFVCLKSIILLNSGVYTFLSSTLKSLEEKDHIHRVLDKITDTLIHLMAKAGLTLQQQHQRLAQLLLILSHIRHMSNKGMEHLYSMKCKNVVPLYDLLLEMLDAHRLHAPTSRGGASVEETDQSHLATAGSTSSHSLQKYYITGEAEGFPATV
In short: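 VM7Luc4E2 cells (endogenous full-length ER-alpha, 4×ERE-luciferase), kept 5 days in phenol red-free, charcoal-stripped FBS medium; 4,000 cells/well. Compounds added with 0.1 nM (final) 17beta-estradiol, 22 hr at 37C; luminescence read with ONE-Glo after 30 min.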

[4] = qHTS assay to identify small molecule phospholipidosis (PLD) inducers (AID 1259344; active = well fitted curve in the direction sought with a large enough effect; an effect the other way counts as inactive or inconclusive)
In short: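 HepG2 cells, 900/well, treated with compound plus LipidTOX Red for 24 h at 37 C; amiodarone positive and DMSO negative controls. Fixed with paraformaldehyde/Hoechst, then high-content imaging scored LipidTOX pit count and integrated intensity per well and per cell.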

[5] = qHTS assay to identify small molecule HDAC inhibitors (AID 1259364); also: nearly all actives have a fitted effect of over 45% in size; also: potency is read from the fitted curve at half-maximal effect
In short: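 Wild-type HCT-116 cells, plated overnight at 37 C, exposed to compounds 2 hr at 37 C; luminogenic HDAC-Glo substrate then added 30 min at room temperature. Luminescence reports relative endogenous class I/II HDAC activity.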

[6] = qHTS assay to identify small molecule HDAC inhibitors - cell viability counter screen (AID 1259365); also: series mostly up to about 92 µM; nearly all actives have a fitted effect of over 50% in size
In short: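 Wild-type HCT-116 cells were seeded at 1,500 per well, incubated overnight at 37 C, then exposed to compounds in DMSO for 2hr. Viability was read by CellTiter-Glo luminescence after 30min at room temperature.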

[7] = qHTS assay to identify small molecule agonists of the sonic hedgehog signaling (Shh) pathway - cell viability counter screen (AID 1259366); also: nearly all actives have a fitted effect of over 50% in size
In short: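 NIH/3T3-derived 3T3 Gli1-Luc cells (stable Gli1-responsive firefly luciferase reporter) were seeded, rested 4 hr at 37 C/5% CO2, then exposed to compounds in DMSO for 24 hr; viability was read by CellTiter-Fluor fluorescence in the same wells.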

[8] = qHTS assay to identify small molecule agonists of the sonic hedgehog signaling (Shh) pathway (AID 1259368; calls by dose curve; also: series mostly up to about 92 µM; nearly all actives have a fitted effect of over 15% in size)
In short: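 NIH/3T3-derived 3T3Gli1-Luc cells with stably integrated Gli1-driven firefly luciferase, 2,000 cells/well, compounds added after 4 hr. Incubated 24 hr at 37C, 5% CO2; luminescence read after 30 min with luciferase reagent at room temperature.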

[9] = qHTS assay to identify small molecule antagonists of the sonic hedgehog signaling (Shh) pathway (AID 1259369; calls by dose curve; also: nearly all actives have a fitted effect of over 45% in size; also: potency is read from the fitted curve at half-maximal effect)
In short: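 NIH/3T3-derived Gli1-Luc reporter cells plated 4 h, dosed with compound, then stimulated with conditioned medium for 24 h at 37 C. Firefly luciferase luminescence read after 30 min with detection reagent at room temperature.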

[10] = qHTS assay to identify small molecule agonists of the androgen receptor (AR) signaling pathway in the presence of an antagonist - cell viability counter screen (AID 1259379);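 also: MDA-kb2 human breast cancer cells carrying an MMTV luciferase reporter; series mostly up to about 92 µM; nearly all actives have a fitted effect of over 25% in size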
In short: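 MDA-kb2 cells (MMTV-luciferase, AR/GR), 3,000/well, 5 h attachment, then 3.0 µM nilutamide (final) and compounds at 15 concentrations. Viability by CellTiter-Fluor fluorescence after 16 h at 37 °C, 0% CO2, in the reporter wells.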

[11] = qHTS assay to identify small molecule agonists of the estrogen receptor beta (ER-beta) signaling pathway - cell viability counter screen (AID 1259380); also: nearly all actives have a fitted effect of over 30% in size; also: potency is read from the fitted curve at half-maximal effect
In short: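 ER-beta-UAS-bla HEK293T cells in medium with 2% charcoal-stripped FBS, pre-incubated 6 hr, then treated 16 hr at 37C. Cytotoxicity read in the same wells by CellTiter-Glo luminescence after 30 min at room temperature.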

[12] = qHTS assay to identify small molecule antagonists of the estrogen receptor beta (ER-beta) signaling pathway - cell viability counter screen (AID 1259382); also: series mostly up to about 92 µM; nearly all actives have a fitted effect of over 55% in size
In short: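 ER-beta-UAS-bla HEK293T cells in 2% charcoal-stripped FBS medium, treated with compound plus 1 nM 17-beta-estradiol for 16 h at 37C. Viability read by CellTiter-Glo luminescence after 30 min at room temperature in the same wells.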

[13] = target: Estrogen receptor (Homo sapiens) (UniProt P03372); assay: qHTS assay to identify small molecule agonists of the estrogen receptor alpha (ER-alpha) signaling pathway in the presence of an antagonist (AID 1259383; calls by dose curve; also: top concentration of the series differs between compounds; nearly all actives have a fitted effect of over 15% in size)
In short: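 VM7Luc4E2 cells express endogenous full-length ER-alpha with an ERE-luciferase reporter and were hormone-deprived for 5 days. Compounds at 15 concentrations were added with 10.0nM ICI-182,780 for 22hr at 37C. Luminescence was read with ONE-Glo.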

[14] = qHTS assay to identify small molecule agonists or antagonists of the thyroid stimulating hormone receptor (TSHR) signaling pathway - wild type cell line counter screen (AID 1259384; calls by dose curve)
In short: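 Wild-type Hek293 cells, 800/well, 18 h at 37C, then compound with Ro20-1724 for 30 min RT. cAMP by HTRF (cAMP-d2/anti-cAMP cryptate), 1 h RT, fluorescence read. 15 concentrations, triplicates.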

[15] = target: Thyrotropin receptor (Homo sapiens) (UniProt P16473); assay: qHTS assay to identify small molecule antagonists of the thyroid stimulating hormone receptor (TSHR) signaling pathway (AID 1259385; calls by dose curve; also: nearly all actives have a fitted effect of over 20% in size)
Chain of Thyrotropin receptor (Homo sapiens) (P16473 whole entry, looked up): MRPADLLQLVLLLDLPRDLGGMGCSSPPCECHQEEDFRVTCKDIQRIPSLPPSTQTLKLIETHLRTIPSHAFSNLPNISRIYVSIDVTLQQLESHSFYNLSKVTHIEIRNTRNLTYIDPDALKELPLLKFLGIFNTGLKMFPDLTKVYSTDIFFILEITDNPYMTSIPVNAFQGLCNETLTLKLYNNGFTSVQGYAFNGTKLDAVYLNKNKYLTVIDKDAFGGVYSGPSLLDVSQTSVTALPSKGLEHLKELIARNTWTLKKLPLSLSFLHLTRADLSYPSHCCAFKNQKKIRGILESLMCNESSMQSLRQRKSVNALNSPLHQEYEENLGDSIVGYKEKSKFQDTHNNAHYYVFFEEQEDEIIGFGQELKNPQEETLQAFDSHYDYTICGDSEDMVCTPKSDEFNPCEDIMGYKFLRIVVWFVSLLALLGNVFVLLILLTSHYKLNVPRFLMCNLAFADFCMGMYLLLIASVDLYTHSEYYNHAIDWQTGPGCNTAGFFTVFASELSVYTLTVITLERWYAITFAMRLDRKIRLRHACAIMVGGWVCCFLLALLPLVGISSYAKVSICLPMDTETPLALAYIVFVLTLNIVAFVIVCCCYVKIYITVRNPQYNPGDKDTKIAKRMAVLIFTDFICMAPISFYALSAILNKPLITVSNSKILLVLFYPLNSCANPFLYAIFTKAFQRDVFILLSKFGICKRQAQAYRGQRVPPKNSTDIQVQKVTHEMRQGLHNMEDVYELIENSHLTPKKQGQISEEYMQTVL
In short: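 TSHR-HEK293 cells (800/well) plated 18 h, then compounds with Ro20-1724 and TSH at 1.5 ng/mL final, 30 min at room temperature. cAMP quantified by HTRF (cAMP-d2/anti-cAMP-cryptate, 1 h); 15 concentrations in triplicate.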

[16] = target: Androgen receptor (Homo sapiens) (UniProt P10275); assay: qHTS assay to identify small molecule antagonists of the androgen receptor (AR) signaling pathway using the MDA cell line in the presence of 0.5 nM R1881 (AID 1259243); also: nearly all actives have a fitted effect of over 50% in size
Chain of Androgen receptor (Homo sapiens) (P10275 whole entry, looked up): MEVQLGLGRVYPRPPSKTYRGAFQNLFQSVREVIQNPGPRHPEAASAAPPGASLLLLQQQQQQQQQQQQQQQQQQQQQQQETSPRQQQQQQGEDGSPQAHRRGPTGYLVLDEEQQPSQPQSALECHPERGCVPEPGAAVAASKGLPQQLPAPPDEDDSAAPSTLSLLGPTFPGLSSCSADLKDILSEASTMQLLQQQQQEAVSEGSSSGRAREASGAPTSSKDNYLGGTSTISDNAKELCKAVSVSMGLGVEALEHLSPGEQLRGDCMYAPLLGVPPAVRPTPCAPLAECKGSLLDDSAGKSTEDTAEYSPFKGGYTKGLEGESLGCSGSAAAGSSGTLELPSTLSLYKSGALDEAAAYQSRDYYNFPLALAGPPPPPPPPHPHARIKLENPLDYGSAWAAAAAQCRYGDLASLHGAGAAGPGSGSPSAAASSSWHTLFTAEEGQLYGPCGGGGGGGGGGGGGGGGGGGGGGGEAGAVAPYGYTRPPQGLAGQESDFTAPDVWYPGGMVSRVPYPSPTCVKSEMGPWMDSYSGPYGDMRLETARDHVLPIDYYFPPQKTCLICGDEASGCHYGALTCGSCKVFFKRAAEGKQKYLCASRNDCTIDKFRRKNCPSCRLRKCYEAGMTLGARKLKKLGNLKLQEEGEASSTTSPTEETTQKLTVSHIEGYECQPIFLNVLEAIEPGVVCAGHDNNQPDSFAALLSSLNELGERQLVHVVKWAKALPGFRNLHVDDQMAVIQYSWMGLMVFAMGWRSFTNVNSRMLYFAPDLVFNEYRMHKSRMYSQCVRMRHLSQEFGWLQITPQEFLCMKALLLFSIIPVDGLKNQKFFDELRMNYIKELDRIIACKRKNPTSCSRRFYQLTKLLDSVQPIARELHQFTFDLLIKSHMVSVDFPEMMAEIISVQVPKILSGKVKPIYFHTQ
In short: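 MDA-kb2 cells (MMTV-luciferase, responsive to AR and GR) at 3,000/well, rested 5 h at 37C, 0% CO2, then given compounds plus 0.5 nM R1881 (final) for 16 hr. Luciferase read with ONE-Glo after 30 min at room temperature.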

[17] = target: Estrogen receptor beta (Homo sapiens) (UniProt Q92731); assay: qHTS assay to identify small molecule antagonists of the estrogen receptor beta (ER-beta) signaling pathway (AID 1259378; active = well fitted inhibition curve with a large enough effect in the signal ratio in the repeat runs, not every such curve was filed as active; the % refers to the signal ratio)
Chain of Estrogen receptor beta (Homo sapiens) (Q92731 whole entry, looked up): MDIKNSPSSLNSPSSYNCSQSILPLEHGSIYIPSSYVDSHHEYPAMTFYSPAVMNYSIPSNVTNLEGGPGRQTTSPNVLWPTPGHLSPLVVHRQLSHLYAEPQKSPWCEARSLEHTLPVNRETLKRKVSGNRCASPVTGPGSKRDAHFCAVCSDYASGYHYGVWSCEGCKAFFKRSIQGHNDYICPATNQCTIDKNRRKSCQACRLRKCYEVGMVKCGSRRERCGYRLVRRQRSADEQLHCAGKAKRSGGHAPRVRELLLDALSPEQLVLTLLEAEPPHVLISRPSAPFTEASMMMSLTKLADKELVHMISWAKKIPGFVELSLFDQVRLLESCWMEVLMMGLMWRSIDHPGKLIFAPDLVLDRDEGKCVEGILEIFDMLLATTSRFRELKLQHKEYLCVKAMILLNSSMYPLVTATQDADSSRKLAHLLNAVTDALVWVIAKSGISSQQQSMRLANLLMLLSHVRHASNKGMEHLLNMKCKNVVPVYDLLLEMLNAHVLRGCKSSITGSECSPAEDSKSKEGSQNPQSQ
In short: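 ER-beta-UAS-bla HEK293T cells in 2% charcoal-stripped FBS medium treated with compound plus 1nM final 17-beta-estradiol for 16 hr at 37C. Beta-lactamase reporter read by FRET substrate fluorescence after 2 hours at room temperature.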

[18] = target: Androgen receptor (Homo sapiens) (UniProt P10275); assay: qHTS assay to identify small molecule agonists of the androgen receptor (AR) signaling pathway in the presence of an antagonist (AID 1259381; calls by dose curve; also: nearly all actives have a fitted effect of over 15% in size)
In short: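 MDA-kb2 cells carrying MMTV-luciferase (AR/GR responsive), 3,000 cells/well, co-treated with 3.0 uM nilutamide final. Compounds at 15 concentrations, 16 hr at 37C without CO2. Luciferase luminescence read after 30 min with ONE-Glo.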

[19] = qHTS assay to identify small molecule antagonists of the sonic hedgehog signaling (Shh) pathway - cell viability counter screen (AID 1259367); also: nearly all actives have a fitted effect of over 55% in size
In short: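 NIH/3T3-derived Gli1-Luc reporter cells, 2,000/well, plated 4 hr before compound addition, then stimulated with conditioned medium for 24 hr at 37C. Viability measured in the same wells by CellTiter-Fluor fluorescence, reagent added at 23 hr for 1 hr.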

SMILES | Potency [1] | Potency [2] | Potency [3] | Potency [4] | Potency [5] | outcome [6] | Potency [7] | Potency [8] | Potency [9] | Potency [10] | Potency [11] | Potency [12] | Potency [13] | Potency [14] | Potency [15] | Potency [16] | Potency [17] | Potency [18] | Potency [19]
CC(C)[N+](C)(CCOC(=O)C1c2ccccc2Oc2ccccc21)C(C)C | inactive | inactive | inactive | inactive | inactive | inactive | inactive | inactive | inactive | inactive | inactive | inactive | inactive | inactive | inactive | – | – | – | –
COc1ccc2nc(N)sc2c1 | inactive | inactive | inactive | – | 27.3 µM (active) and 24.3 µM (active) | inactive | inactive | inactive | inactive | inactive | inactive | inactive | inactive | inactive | – | inactive | inactive | inactive | –
CCC(Cc1c(I)cc(I)c(N)c1I)C(=O)O (stereo unspecified) | inactive | inactive | inactive | inactive | inactive | inactive | inactive | inactive | inactive | inactive | 33.3 µM (active) | inactive | inactive | – | inactive | – | – | – | inactive
CC/C=C\C/C=C\C/C=C\CCCCCCCC(=O)O | inactive | inactive | inactive | inactive | inactive | inactive | inactive | inactive | inactive and 43.3 µM (active) | inactive | 24.1 µM (active) and inactive | inactive | inactive | – | inactive | – | inactive | – | inactive
CN(Cc1cnc2nc(N)nc(N)c2n1)c1ccc(C(=O)N[C@@H](CCC(=O)O)C(=O)O)cc1 | inactive | inactive | inactive | inactive | inactive | inactive | inactive | inactive | inactive | inactive | 172 nM (active) and 133 nM (active) | – | inactive | inactive | inactive | inactive | inactive | inactive | inactive
CC1(C)O[C@@H]2C[C@H]3[C@@H]4C[C@H](F)C5=CC(=O)C=C[C@]5(C)[C@@]4(F)[C@@H](O)C[C@]3(C)[C@]2(C(=O)CO)O1 | inactive | inactive | inactive | inactive | inactive | inactive | inactive | inactive | inactive | inactive | inactive | inactive | inactive | inactive | inactive | – | – | – | inactive
C/C=C/C(=O)N(CC)c1ccccc1C | inactive | inactive | inactive | inactive | inactive | inactive | inactive | inactive | inactive | inactive | inactive | inactive | inactive | – | inactive | – | – | – | inactive
